ELG1 repair inh = blocks ELG1-dependent DNA repair in HEK293T cells | HEK293T ELG1-luciferase reporter, luminescence, 16 h; DNA damage induced by 5-fluorouridine | Potency, µM (doses to about 46.1 µM), inactives show at the highest dose activity change, negative = inhibition, most hits filed as inhibitors | hit rate 2.3% among 330,000; further: potency means the concentration at half of the fitted maximal effect; nearly all actives have a fitted effect of over 55% in size
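HEK293T cells expressing luciferase-tagged ELG1 (2,000/well) received 5-Fluorouridine plus compound or DMSO for 16 hr at 37 °C. Luciferase was read by ONE-Glo luminescence after 30 min at room temperature.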
DT40 TDP1 CPT = growth inhibition of DT40 Tdp1-/-;hTDP1 cells with camptothecin (screen for TDP1 inhibitors). AID 686979. hit rate 12% among 420,000. chicken DT40 Tdp1-/-;hTDP1 cells + 20 nM CPT, ATP luminescence, 48 h. Potency, µM (series often up to 46.2 µM), for inactives: at the highest dose activity change, negative = growth inhibition, actives largely listed as inhibitors; further: potency means the concentration at half of the fitted maximal effect; nearly all actives have a fitted effect of over 55% in size
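Chicken DT40 Tdp1-/- cells complemented with human TDP1, 400 cells/well, exposed to compounds plus 20 nM camptothecin for at least 48 h at 37 C; viability read as ATP content by CellTiter-Glo luminescence.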
HT1080 IDH1KD tx = HT-1080 IDH1 knockdown cell toxicity (counter line); HT-1080 IDH1 knockdown viability, ATP luminescence, 48 h; Potency, µM (doses to about 46.1 µM), for the others: at the highest dose activity, negative = toxicity, hits mostly cytotoxic; hit rate 2% among 360,000; AID 686971;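 further: potency means the concentration at half of the fitted maximal effect; 0% = DMSO wells and -100% = cell-free medium wells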
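HT-1080-IDH1KD cells (IDH1 knocked down), 750/well in RPMI with 5% FBS, treated with compound 48 h at 37 degrees C. Viability by CellTiter-Glo luminescence, normalised to DMSO and no-cell wells; concentration-response curves classed.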
IL-1B inflam inh = blocks inflammasome-driven IL-1 beta release; THP-1 LPS/ATP IL-1B secretion, AlphaLISA, 16 h; hits give low values; activity change, % at 57.5 µM; hit rate 4.7% among 360,000; in the data active means activity change below about -50%; inconclusive means mostly about -30% to -49%
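THP-1 cells pretreated 1 hr with compounds (up to 57.5 uM final), then stimulated with LPS (250 ng/mL final) plus ATP (1.25 mM final); secreted IL-1B measured by AlphaLISA after 16 hr, decreased signal indicating inhibition.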
HT1080NT lethal = kills 2HG-producing HT-1080-NT fibrosarcoma cells; hit rate 1.6% among 360,000; HT-1080-NT fibrosarcoma viability, CellTiter-Glo ATP luminescence, 48 h; Potency, µM (doses to about 46.1 µM), without a hit: at the highest dose activity, negative = less viability, usual class: cytotoxic;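 further: NT is the 2HG producing partner of a matched IDH1 knockdown line; potency means the concentration at half of the fitted maximal effect; 0% = DMSO-treated cells and -100% = media-only wells without cells; nearly all actives have a fitted effect of over 55% in size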
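HT-1080-NT fibrosarcoma cells (2HG-overproducing), 750 cells/well in RPMI with 5% FBS, dosed after 2 h and incubated 48 h at 37C. CellTiter-Glo luminescence normalized to DMSO and no-cell wells; concentration-response curves fitted and classed.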
DT40 TDP1 no CPT = qHTS for Inhibitors of human tyrosyl-DNA phosphodiesterase 1 (TDP1): qHTS in cells in absence of CPT; DT40 Tdp1-/- hTDP1 cells, no CPT, ATP luminescence, 48 h; Potency, µM (series often up to 46.2 µM), for the others: at the highest dose activity change, negative = growth inhibition, hits mostly inhibitors; hit rate 15% among 420,000; further: potency means the concentration at half of the fitted maximal effect; nearly all actives have a fitted effect of over 55% in size
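Cells were dispensed at 400 per well, compounds added by pin tool, plates incubated ≥48 hr at 37 °C, then CellTiter-Glo added for 30 min at room temperature before luminescence reading. Line: DT40 Tdp1-/- complemented with hTDP1; camptothecin omitted.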
The depositor's hits bear a star; [ ] = remark or other dose. Compounds with a hit are over-represented: about 19% of the library has one in this group of screens. Unless noted, the call rests on the fitted dose curve; in most records, active means well fitted curve in the direction sought with a large enough effect; inconclusive means small, poorly fitted or top-dose-only effect, or another doubt; inactive means no such curve, though single readings can be large; an effect the other way counts as inactive or inconclusive. Unless noted, on the % scale 0 is the no-effect control and ±100 the full control effect.

Results for Cc1ccc2nc(Br)c3c(c2c1)OC(CBr)C3 (stereo unspecified) ?
ELG1 repair inh: -2%; DT40 TDP1 CPT: -22%; HT1080 IDH1KD tx: 0%; IL-1B inflam inh: 8; HT1080NT lethal: -1%; DT40 TDP1 no CPT: inconclusive

What do the screens show for `O=C(NCc1ccccc1)N1CCC(CO)(CCc2ccccc2)CC1`?
ELG1 repair inh: 11%; DT40 TDP1 CPT: -22%; HT1080 IDH1KD tx: -4%; IL-1B inflam inh: 16; HT1080NT lethal: -5%; DT40 TDP1 no CPT: inconclusive

What do the screens show for `CCN(CC)C(=O)/C(=C/c1cn(S(=O)(=O)N(C)C)c2ccccc12)NC(=O)c1ccc(OC)cc1`?
ELG1 repair inh: inconclusive; DT40 TDP1 CPT: inconclusive; HT1080 IDH1KD tx: inconclusive; IL-1B inflam inh: 5; HT1080NT lethal: inconclusive; DT40 TDP1 no CPT: 21µM*

Results for Cc1cccc(CNC(=O)c2cc(S(=O)(=O)N3CCOCC3)cn2C)c1 ?
ELG1 repair inh: 19%; DT40 TDP1 CPT: -1%; HT1080 IDH1KD tx: 0%; IL-1B inflam inh: -6; HT1080NT lethal: 12%; DT40 TDP1 no CPT: 30%

Results for Cc1ccc(-n2ncc3c(NC4CCCCC4)ncnc32)cc1 ?
DT40 TDP1 CPT: inconclusive; DT40 TDP1 no CPT: 21µM*

Results for COc1ccccc1CCNC(=O)c1ccc(-c2nc(CSc3ccc(C)cc3)c(C)o2)cc1 ?
DT40 TDP1 CPT: 16µM*; DT40 TDP1 no CPT: 8.2µM*

How did COCOCCn1cc(CN2CCS(=O)(=O)N(Cc3ccc(-c4ccc(OC)c(OC)c4)cc3)C(C)C2=O)nn1 (stereo unspecified) do in these assays?
DT40 TDP1 CPT: 16µM*; HT1080 IDH1KD tx: 1%; IL-1B inflam inh: -22; HT1080NT lethal: 10%; DT40 TDP1 no CPT: 10µM*

What do the screens show for `O=C(c1ccc(F)cc1)C1CCN(C(=S)Nc2ccc(F)cc2)CC1`?
ELG1 repair inh: 10µM*; DT40 TDP1 CPT: inconclusive; HT1080 IDH1KD tx: 0%; IL-1B inflam inh: -26; HT1080NT lethal: inconclusive; DT40 TDP1 no CPT: 15µM*

How did CS(=O)(=O)c1cccc(NC(=O)C2CC2)c1 do in these assays?
ELG1 repair inh: -4%; DT40 TDP1 CPT: -11%; HT1080 IDH1KD tx: 23%; IL-1B inflam inh: 13; HT1080NT lethal: 11%; DT40 TDP1 no CPT: 0%

How did COc1ccc(-c2ccc3c(c2)S(=O)(=O)c2cccc(C(=O)N4CCN(c5c(Cl)cncc5Cl)CC4)c2C3=O)cc1OC do in these assays?
ELG1 repair inh: inconclusive; DT40 TDP1 CPT: 5.8µM*; HT1080 IDH1KD tx: -1%; IL-1B inflam inh: -11; HT1080NT lethal: -10%; DT40 TDP1 no CPT: 5.2µM*

Results for CC(C)c1ccc(NC(=O)CCNS(=O)(=O)c2cc(Br)cnc2N)cc1 ?
ELG1 repair inh: -4%; DT40 TDP1 CPT: 16µM*; HT1080 IDH1KD tx: inconclusive; IL-1B inflam inh: -17; HT1080NT lethal: 3%; DT40 TDP1 no CPT: inconclusive

How did Nc1nc(=O)n(C2CC(O)C(CO)O2)cc1Cl (stereo unspecified) do in these assays?
DT40 TDP1 CPT: inconclusive; HT1080 IDH1KD tx: 6%; IL-1B inflam inh: 10; HT1080NT lethal: inconclusive; DT40 TDP1 no CPT: -26%

What do the screens show for `COc1cc(Cl)c(C)cc1NC(=O)CNC(=O)Cn1ccc2ccccc2c1=O`?
DT40 TDP1 CPT: -3%; DT40 TDP1 no CPT: -8%

What do the screens show for `CCn1cc(S(=O)(=O)c2ccc(C)cc2)c(=O)c2cc(F)c(N3CCCCCC3)cc21`?
DT40 TDP1 CPT: 16µM*; DT40 TDP1 no CPT: 18µM*

What do the screens show for `CCS(=O)(=O)c1nnnn1-c1ccccc1S(C)(=O)=O`?
ELG1 repair inh: 15µM*; DT40 TDP1 CPT: inconclusive; HT1080 IDH1KD tx: 13µM*; IL-1B inflam inh: -97*; HT1080NT lethal: 18µM*; DT40 TDP1 no CPT: inconclusive

Results for Cc1ccc(C)c(NS(=O)(=O)c2ccc3c(c2)Cc2cc(S(=O)(=O)Nc4cc(C)ccc4C)ccc2-3)c1 ?
ELG1 repair inh: inconclusive; DT40 TDP1 CPT: 21µM*; HT1080 IDH1KD tx: -12%; IL-1B inflam inh: 40; HT1080NT lethal: -23%; DT40 TDP1 no CPT: 13µM*

How did C=CCOC(=O)C1=C[C@H](c2coc3ccccc3c2=O)C[C@H](OCCCCO)O1 do in these assays?
DT40 TDP1 CPT: -23%; HT1080 IDH1KD tx: 7%; IL-1B inflam inh: -1; HT1080NT lethal: 6%; DT40 TDP1 no CPT: -16%

What do the screens show for `CCn1c(SCC(=O)Nc2oc(C)c3c(C)n[nH]c(=O)c23)nnc1-c1ccco1`?
DT40 TDP1 CPT: -22%; HT1080 IDH1KD tx: -14%; IL-1B inflam inh: -4; HT1080NT lethal: 0%; DT40 TDP1 no CPT: -14%

How did O=C1NC(c2ccccc2)(C(F)(F)F)SC2=CCCCCN12 (stereo unspecified) do in these assays?
ELG1 repair inh: -8%; DT40 TDP1 CPT: -27%; HT1080 IDH1KD tx: 6%; IL-1B inflam inh: 9; HT1080NT lethal: 8%; DT40 TDP1 no CPT: -22%

What do the screens show for `CC(=O)Nc1ccc(Nc2ccc(S(=O)(=O)C(F)(F)F)cc2[N+](=O)[O-])cc1`?
ELG1 repair inh: -29%; DT40 TDP1 CPT: inconclusive; HT1080 IDH1KD tx: -21%; IL-1B inflam inh: -60*; HT1080NT lethal: -15%; DT40 TDP1 no CPT: 21µM*

How did O=C1C[C@H]2C=CCc3cccc(c32)CN1Cc1ccc(F)cc1 do in these assays?
DT40 TDP1 CPT: inconclusive; DT40 TDP1 no CPT: 13µM*

What do the screens show for `CCOC(=O)c1c(CN(C)C)n(-c2ccccc2)c2cc(Br)c(OC)cc12`?
ELG1 repair inh: 0%; DT40 TDP1 CPT: inconclusive; HT1080 IDH1KD tx: inconclusive; IL-1B inflam inh: -8; HT1080NT lethal: inconclusive; DT40 TDP1 no CPT: inconclusive

Results for CCCc1nnc(NC(=O)CCC(=O)N2CCN(Cc3cc(Cl)ccc3OC)CC2)s1 ?
ELG1 repair inh: -5%; DT40 TDP1 CPT: -27%; HT1080 IDH1KD tx: -10%; IL-1B inflam inh: 0; HT1080NT lethal: 2%; DT40 TDP1 no CPT: inconclusive

What do the screens show for `COc1cccc(S(=O)(=O)Nc2ccc(C(O)(C(F)(F)F)C(F)(F)F)cc2)c1`?
DT40 TDP1 CPT: 16µM*; HT1080 IDH1KD tx: inconclusive; IL-1B inflam inh: -3; HT1080NT lethal: inconclusive; DT40 TDP1 no CPT: 16µM*

How did CCCCC1CCC(C(=O)Nc2ccccc2N2CCOCC2)CC1 (stereo unspecified) do in these assays?
ELG1 repair inh: -6%; DT40 TDP1 CPT: inconclusive; HT1080 IDH1KD tx: 7%; IL-1B inflam inh: 31; HT1080NT lethal: 10%; DT40 TDP1 no CPT: inconclusive

Results for CC[n+]1ccccc1/C=C1\Sc2ccc(C)cc2N1C ?
ELG1 repair inh: 2.1µM*; DT40 TDP1 CPT: 0.46µM*; HT1080 IDH1KD tx: 9.2µM*; IL-1B inflam inh: -77*; HT1080NT lethal: 23µM*; DT40 TDP1 no CPT: 0.33µM*

How did COc1ccc(CN2CCSc3sccc3C2=O)cc1 do in these assays?
ELG1 repair inh: -13%; DT40 TDP1 CPT: -4%; HT1080 IDH1KD tx: 3%; IL-1B inflam inh: -11; HT1080NT lethal: -2%; DT40 TDP1 no CPT: -5%

Screens: PubChem BioAssay, National Center for Advancing Translational Sciences (NCATS)
